HTT-AS promoter = activators of huntingtin-antisense promoter activity | HEK293 HTT-AS promoter firefly luciferase reporter, 24 h; response scale: percent change from vehicle, -100% = no light | AID 1508624 | 0.24% of 48,000 active | Potency, µM (top dose mostly 57.5 µM), without a hit: at the top dose activity change, positive = activation, actives largely listed as activators; note: nearly all actives have a fitted effect of over 55% in size
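HEK293 cells carrying firefly luciferase reporters were seeded at 2,500 per well in Opti-MEM and cultured for 24 h. They were then treated with compounds at up to 57.5 uM final for 24 h at 37 degrees C before Dual-Glo luminescence readout.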
FH mod = Identification of activators of human fumarate hydratase by quantitative high-throughput screening; FH coupled MDH/diaphorase resazurin fluorescence, 15 min; 0.22% of 54,000 active; Potency, µM (top dose mostly 79.9 µM), without a hit: at the highest dose activity change, negative = inhibition, usual class: inhibitors; Fumarate hydratase, mitochondrial (Homo sapiens), P07954; note: % is set by controls: 0 for no effect and ±100 for the full control effect; the screen sought activators but most active calls are inhibition curves; nearly all actives have a fitted effect of over 45% in size
Target sequence (P07954 whole entry, looked up): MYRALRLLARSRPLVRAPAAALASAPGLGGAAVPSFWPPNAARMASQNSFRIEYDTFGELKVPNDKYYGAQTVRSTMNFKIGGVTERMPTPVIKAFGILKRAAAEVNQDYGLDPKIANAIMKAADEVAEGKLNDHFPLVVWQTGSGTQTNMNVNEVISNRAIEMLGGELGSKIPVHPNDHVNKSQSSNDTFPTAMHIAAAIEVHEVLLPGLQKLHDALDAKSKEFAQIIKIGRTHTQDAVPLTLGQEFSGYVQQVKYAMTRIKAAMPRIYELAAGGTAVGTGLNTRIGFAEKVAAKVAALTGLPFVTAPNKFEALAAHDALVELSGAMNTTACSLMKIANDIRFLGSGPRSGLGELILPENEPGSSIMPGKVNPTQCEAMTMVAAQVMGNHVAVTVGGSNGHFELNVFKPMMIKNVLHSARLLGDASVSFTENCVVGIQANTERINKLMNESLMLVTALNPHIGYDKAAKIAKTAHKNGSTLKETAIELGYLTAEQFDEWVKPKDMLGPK
HTT promoter inh = HTT promoter inhibition | HEK293 HTT promoter firefly luciferase reporter, 24 h | Potency, µM (series often up to 57.5 µM), inactives show top-dose activity change, negative = inhibition, hits mostly inhibitors | 0.93% of 48,000 active; note: nearly all actives have a fitted effect of over 50% in size
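Firefly luciferase readout (Dual-Glo, 10 min RT) after 24 h, 37 °C compound exposure (final up to 57.5 uM) of HEK293 reporter cells cultured 24 h beforehand; PTC124 at 50 uM final as control inhibitor; activity scaled vehicle 0%, zero RLU -100%.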
* marks the source's active call; other numbers are inactive results; ? = inconclusive; nt = no result shown; [ ] = another dose, or the depositor's remark. Sampled rows, rich in hits. Any-hit rate of the full collection: about 1.3%. Calls come from the whole dose curve; as a rule, active = well fitted curve in the direction sought with a large enough effect; inconclusive = small, poorly fitted or top-dose-only effect, or another doubt; inactive = no such curve, though single readings can be large; an effect the other way counts as inactive or inconclusive. Potency is the fitted concentration of half-maximal effect.

SMILES	HTT-AS promoter	FH mod	HTT promoter inh
COc1ccc(CC(NC(C)=O)C(=O)O)cc1 (stereo unspecified)	nt	-2%	nt
CC(=O)N1CCCc2cc(S(=O)(=O)N3CCCC(C(=O)N4CCN(c5ccccc5F)CC4)C3)ccc21 (stereo unspecified)	-34%	-1%	10µM*
C[C@@H](Nc1cc(F)cc(F)c1)c1cc(C(=O)N(C)C)cc2c(=O)cc(N3CCOCC3)oc12	nt	3%	nt
COc1ccc(CCO[C@@H]2O[C@H](CO[C@@H]3OC[C@H](O)[C@H](O)[C@H]3O)[C@@H](O)[C@H](O)[C@H]2O)cc1	nt	0%[53.3 µM]	nt
COc1cc(Nc2nc3c(s2)CCCC3c2ccc(F)cc2)ccc1-n1cnc(C)c1 (stereo unspecified)	nt	-16%	nt
CCOc1cc(C(Nc2cc(C)ccn2)c2ccc3cccnc3c2O)ccc1OC (stereo unspecified)	-39%	20%	35µM*
Cc1ccc(NCc2cccn2-c2nnc(N3CCC(C(=O)NCCc4ccc(Cl)cc4)CC3)s2)cc1	-32%	-13%	?
CC(=O)c1ccc(NC(=O)CC2Nc3cc(C)c(C)cc3NC2=O)cc1 (stereo unspecified)	-53%	4%	?
O=C(Nc1noc2ccccc12)c1ccc(F)cc1	?	-12%	60%
CC1CCN(S(=O)(=O)c2ccc(C(=O)Nc3nc4ccc(F)cc4s3)cc2)CC1	-24%	-5%	-23%
CC(C)NC(=O)C1CCN(C(=O)c2cc3sccc3n2Cc2ccc(Cl)cc2)CC1	-60%	-1%	8.9µM*
COc1cc(C)c(C(=O)OC2C(C)OC(OC3CCC(C)C4C3C=C(C)C3/C(C)=C\CC/C(C)=C/C5(C)C=C(C(=O)O)C(C)CC56OC(=O)/C(=C(\O)C34C)C6=O)C(O)C2O)c(OC)c1 (stereo unspecified)	nt	0%[20.6 µM]	nt
COc1ccccc1-c1cc2nc(C)c(CCC(=O)NCCc3ccc(SC)cc3)c(C)n2n1	-74%	-28%	20µM*
COc1ccc(NCc2cccn2-c2nnc(N3CCCCC3)s2)cc1OC	-54%	?	7.9µM*
O=C(NC/C=C/CN1CCN(c2cccc(Cl)c2Cl)CC1)c1ccc(-c2ccccn2)cc1	nt	-20%	nt
COC1CC(O[C@H]2CC[C@@]3(C)C(=CC[C@]4(O)C3[C@H](O)[C@@H](O)[C@]3(C)[C@@H]([C@H](C)O)CC[C@@]34O)C2)OC(C)C1OC1CC(OC)C(OC2CC(OC)C(OC3OC(C)C(OC4OC(CO)C(O)C(O)C4O)C(OC)C3O)C(C)O2)C(C)O1 (stereo partly specified)	nt	7%[20.6 µM]	nt
COc1ccc(Cn2c(CO)cnc2SCc2ccc(F)cc2)cc1	-32%	3%	32µM*
Cc1oc(-c2ccc(C(=O)Nc3cccc(C(F)(F)F)c3)cc2)nc1CSc1ccccc1	-89%	?	1.8µM*
OCc1ccccc1O	-1%	0%[53.3 µM]	2%
O=S(=O)(c1ccc(Cl)cc1)N1CCC(c2ccncc2)CC1	-8%	-9%	-7%
OC[C@H]1O[C@@H](Oc2cc(O)cc(-c3cc4ccc(O[C@@H]5O[C@H](CO)[C@@H](O)[C@H](O)[C@H]5O)cc4o3)c2)[C@H](O)[C@@H](O)[C@@H]1O	nt	0%[53.3 µM]	nt
O=C(c1cc2c(Cl)nc3ccccc3c2s1)N1CCCCC1	21%	-19%	3%
C[C@@H]1O[C@@H](O[C@H]2CC[C@@]3(C)C(CC[C@]4(C)C3CC=C3[C@@H]5CC(C)(C)CC[C@]5(C(=O)O[C@@H]5O[C@H](CO)[C@@H](O)[C@H](O)[C@H]5O)CC[C@]34C)[C@]2(C)CO)[C@H](O)[C@H](O[C@@H]2O[C@H](CO)[C@@H](O)[C@H](O)[C@H]2O)[C@H]1O (stereo partly specified)	nt	-2%[20.6 µM]	nt
COc1cccc2sc(NC(=O)c3ccc(S(=O)(=O)N4CCC(C)CC4)cc3)nc12	-45%	-9%	28µM*
CCN1CCN(Cc2ccc(-c3cc4c(NC(C)c5ccccc5)ncnc4[nH]3)cc2)CC1 (stereo unspecified)	nt	-3%	nt
COc1ccc(-c2noc(N3CCC(C(=O)Nc4ccc(F)cc4Cl)CC3)n2)cc1	-86%	-1%	1.8µM*
CCOc1ccc(S(=O)(=O)NCCc2csc3nc(-c4ccc(OC)c(OC)c4)nn23)cc1	-3%	-11%	16%
CC1CCC2C(C)(C)C(O)CCC2(C)C12Cc1c(O)cc3c(c1O2)C(N)=NC3 (stereo unspecified)	nt	1%[53.3 µM]	nt

Screening results: PubChem, National Center for Advancing Translational Sciences (NCATS)
